# Compounds with a hit are over-represented: about 0.92% of the library has one in this group of screens.
# CIT2 TOR yeast: alters CIT2-GFP fluorescence in TOR pathway yeast screen. S. cerevisiae CIT2-GFP strain, flow cytometry, 3 h; 100 means same as DMSO wells. GFP response vs DMSO, % at 10 µM. 320,000 compounds, 0.065% hits. AID 2029;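 active = GFP response relative to DMSO above a set limit, near the screen mean plus 3 SD, cut at about 150% in these data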;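 also: ratio of well median GFP fluorescence to mean of DMSO wells on the plate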
# AGP1-GFP MLPCN: alters AGP1-GFP fluorescence in TOR pathway yeast screen. GFP response vs DMSO, % at 10 µM. S. cerevisiae AGP1-GFP multiplex flow cytometry, 3 h; GFP as percent of DMSO wells. 320,000 compounds, 0.02% hits;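 active = GFP response relative to DMSO above a set limit, near screen average plus 3 SD, cut at about 150% in these data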;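 also: median GFP channel fluorescence of the gated AGP1 strain per well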
# LAP4-GFP MLPCN: modulators of TOR pathway LAP4-GFP in S. cerevisiae | AID 2023 | S. cerevisiae LAP4-GFP multiplex, flow cytometry GFP, 3 h; median GFP as percent of DMSO wells | 320,000 compounds, 0.34% hits | GFP response vs DMSO, % at 10 µM;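 active = GFP response vs DMSO above a set limit, about the screen mean plus 3 SD, cut at about 150% in these data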
# MEP2-GFP yeast: modulators of TOR pathway MEP2-GFP in S. cerevisiae | 330,000 compounds, 0.51% hits | GFP response vs DMSO, % at 10 µM | S. cerevisiae MEP2-GFP strain, flow cytometry GFP, 3 h; 100% = DMSO control level;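 active = GFP response versus DMSO above a set limit, roughly screen mean plus 3 SD, cut at about 180% in these data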;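 also: median GFP fluorescence of the barcode-gated MEP2-GFP cells per well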
# RPL19A TOR yeast: yeast TOR pathway RPL19A-GFP modulation | S. cerevisiae RPL19A-GFP strain, flow cytometry, 3 h; hits give low values | percent response vs DMSO, % at 10 µM | 330,000 compounds, 0.3% hits;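 active = percent response vs DMSO below 50%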;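 also: median channel GFP fluorescence of the barcoded RPL19A-GFP strain; lower means less RPL19A-GFP as with rapamycin TOR inhibition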
# LAP4-GFP pick2: second confirmation of modulators of TOR reporter LAP4-GFP in yeast | shares compounds with LAP4-GFP MLPCN | S. cerevisiae LAP4-GFP strain, flow cytometry GFP, 3 h | GFP response vs DMSO, % at 10 µM | 590 compounds, 20% hits | AID 2621;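 active = GFP signal as percent of the solvent control above about 150%, meaning raised reporter expression, limit read from the data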
# MEP2 cherry2: reconfirmed MEP2-GFP TOR pathway modulator in yeast | shares compounds with LAP4-GFP MLPCN | AID 2622 | S. cerevisiae MEP2-GFP strain, flow cytometry GFP, 3 h | GFP response vs DMSO, % at 10 µM | 590 compounds, 10% hits;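 active = GFP signal above 150% of the solvent control wells, that is a rise of more than half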;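 also: median channel GFP fluorescence of all gated yeast cells per well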
# RPL19A GFP CP2: reconfirmed modulator of RPL19A-GFP TOR reporter in yeast; 590 compounds, 3% hits; S. cerevisiae RPL19A-GFP strain, flow cytometry GFP, 3 h; hits give low values; 100% means same as DMSO wells; GFP response vs DMSO, % at 10 µM; AID 2623; shares compounds with LAP4-GFP MLPCN;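 active = under 65% GFP response relative to DMSO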;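 also: median GFP channel fluorescence per well over the all cells gate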
# CIT2 GFP CP2: yeast CIT2-GFP TOR reporter modulation, second cherry pick. AID 2624. 590 compounds, 8% hits. S. cerevisiae CIT2-GFP strain, flow cytometry GFP, 3 h; DMSO control wells read 100%. GFP response vs DMSO, % at 10 µM. shares compounds with LAP4-GFP MLPCN;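 active = GFP response vs DMSO above about 150%, limit read from the data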;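 also: median green fluorescence per well over all gated yeast cells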
# AGP1-GFP pick2: yeast AGP1-GFP TOR reporter modulation, second cherry pick. 590 tested, under 10 active. shares compounds with LAP4-GFP MLPCN. percent response vs DMSO, % at 10 µM. S. cerevisiae AGP1-GFP strain, flow cytometry GFP, 3 h;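 active = over 150 percent of DMSO response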;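 also: median GFP channel fluorescence over all cells without mother daughter split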
# Yeast autofluor: counter-screen for compound autofluorescence in yeast s288c cells; shares compounds with LAP4-GFP MLPCN; S. cerevisiae s288c, 520 nm autofluorescence, flow cytometry, 3 h; hits give high values; zero means same as solvent-only cells; fluorescence change (kMESF span) at 33 µM; 610 tested, under 10 active;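 active = fluorescence span over the dose series, or activity score, above about 33, limit read from the data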
# Yeast autofl DR: TOR screen hit shows autofluorescence in yeast s288c; fluorescence change (span) at 33 µM; S. cerevisiae s288c parental, compound autofluorescence, flow cytometry, 3 h; AID 488829; shares compounds with LAP4-GFP MLPCN; 110 tested, under 10 active;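 active = fluorescence change span, or the activity score built from it, above 25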
# TORC1 bypass: wildtype yeast growth loss with TORC1 bypass cells unaffected. shares compounds with LAP4-GFP MLPCN. S. cerevisiae BY4741 spot growth rating, 48-72 h; hits give low values. growth rating (0-3) at 30 µM. 120 tested, under 10 active. AID 504456;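 active = growth rating at most 1 for wild type yeast while the TORC1 bypass strain still grows fully, rated 3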
# A number is an active result; 0 = inactive; - = no result shown.
SMILES,CIT2 TOR yeast,AGP1-GFP MLPCN,LAP4-GFP MLPCN,MEP2-GFP yeast,RPL19A TOR yeast,LAP4-GFP pick2,MEP2 cherry2,RPL19A GFP CP2,CIT2 GFP CP2,AGP1-GFP pick2,Yeast autofluor,others
COc1ccccc1N1CCN(CC(O)c2c(C)[nH]c3ccccc23)CC1 (stereo unspecified),0,0,0,0,0,-,-,-,-,-,-,
Cc1ccccc1OCC(=O)NNC(=S)NC(=O)c1ccco1,0,0,158.5,0,0,-,-,-,-,-,0,
Clc1cc(Cl)cc(Nc2cc(NC3CCCCC3)nc(NCc3ccccc3)n2)c1,-,-,-,-,-,-,-,-,-,-,-,Yeast autofl DR=0;TORC1 bypass=0
C#CCOCCOCCOCCNc1nc(N2CCN(C(=O)CCCCCCCCCCNC(=O)[C@H](CCCCN)n3cc(CCCC(=O)O)nn3)CC2)nc(N2CCN(C(=O)CCCCCCCCCCNC(=O)[C@H](CCCCN)n3cc(CCCC(=O)O)nn3)CC2)n1,0,0,0,0,0,-,-,-,-,-,-,
COc1ccc2[nH]c(C(=O)NCc3ccccc3)c(C)c2c1,0,0,0,0,0,-,-,-,-,-,-,
O=C(COc1ccc2ccc(=O)oc2c1)Nc1ccc(N2CCOCC2)cc1,0,0,0,0,0,-,-,-,-,-,-,
O=C1CC(c2ccccc2)=NN1c1nc(-c2ccccc2)cs1,0,0,0,0,0,0,213.1,0,0,0,0,
COc1cc(NC(=O)c2cccc(C)c2)ccc1NC(=O)c1cc2ccccc2o1,0,0,0,0,0,-,-,-,-,-,0,
CCOc1cnn(Cc2ccccc2)c(=O)c1SCc1ccccc1,0,0,0,0,0,-,-,-,-,-,-,
COc1ccc(S(=O)(=O)N2CCCCCC2)cc1C(=O)NC1(C)CCS(=O)(=O)C1 (stereo unspecified),0,0,0,0,0,-,-,-,-,-,-,
O=C1C2C3C=CC(CO)(O3)C2C(=O)N1c1ccccc1-c1ccccc1 (stereo unspecified),0,0,193.9,0,0,-,-,-,-,-,0,
CCO[C@H]1OC(C(=O)N2CCOCC2)=C[C@@H](c2cn(C(C)=O)c3ccccc23)[C@@H]1CCCO,0,0,223,507,0,0,0,0,0,0,-,
C=CCn1c(C)c(C(C)=O)c(N2CCOCC2)nc1=S,0,0,0,0,0,0,0,0,0,0,-,
CN(C)c1ncc(S(=O)(=O)c2ccc(Cl)cc2)c(-c2ccccc2)n1,0,0,0,0,0,-,-,-,-,-,-,
CCNC(=O)CP(=O)(c1ccccc1)c1ccccc1,0,0,0,0,0,-,-,-,-,-,-,
COc1cccc(C(=O)CSc2nccn2C)c1,0,0,0,0,0,-,-,-,-,-,-,
CCCCCCSc1ccc(-c2nc3ccccn3c2NCCCC)cc1,0,0,161.5,0,0,0,0,0,0,0,-,
CN(C)CCN(C(=O)c1ccccc1Cl)c1nc2c(Cl)cccc2s1,0,0,0,0,0,-,-,-,-,-,-,
Nc1nc(Nc2cccc(F)c2)nc(NCCO)c1[N+](=O)[O-],0,0,0,0,0,-,-,-,-,-,-,
C[C@H](NC(=O)c1[nH]cnc1C(=O)Nc1ccc(Cl)cc1)C(=O)OC(C)(C)C,0,0,158.0,0,0,0,0,0,0,0,-,
O=C(CNC(=O)c1ccc(Cl)cc1Cl)OCCOc1ccccc1,0,0,0,0,0,-,-,-,-,-,-,
CC(C)(C)[C@H]1CCC(=O)N([C@H](CN=[N+]=[N-])Cc2ccccc2)CC1,0,0,0,0,0,-,-,-,-,-,-,
CCC(C)(C(=O)NC1CCCCC1)N(Cc1cccs1)C(=O)c1ccc(=O)[nH]c1 (stereo unspecified),0,0,0,0,0,-,-,-,-,-,-,
CC[C@]12CCCN3CCc4c(n(c5ccccc45)C(=O)C1)C32 (stereo partly specified),0,0,167,0,0,0,0,0,0,0,-,
Cc1ccc(/C=C/C(=O)c2ccccc(=O)c2O)c(C)c1,0,0,0,180.7,0,-,-,-,-,-,0,
SMILES,CIT2 TOR yeast,AGP1-GFP MLPCN,LAP4-GFP MLPCN,MEP2-GFP yeast,RPL19A TOR yeast,LAP4-GFP pick2,MEP2 cherry2,RPL19A GFP CP2,CIT2 GFP CP2,AGP1-GFP pick2,Yeast autofluor,others
COc1ccc(/C(C)=N/Nc2ccccc2Cl)c(O)c1,0,0,0,0,0,0,0,0,0,0,-,
O=C(NCc1cccs1)c1ccc([N+](=O)[O-])cc1Cl,0,0,0,0,0,-,-,-,-,-,-,
COc1ccc([N+](=O)[O-])c(S(=O)(=O)c2ccccc2)n1,0,0,218,0,0,-,-,-,-,-,0,Yeast autofl DR=0;TORC1 bypass=0
O=C1c2ccccc2C(=O)C2OC12 (stereo unspecified),0,0,163.0,0,0,-,-,-,-,-,0,
O=S(=O)(O)c1cc(O)c2c(O)c(N=Nc3cc(Cl)ccc3O)c(S(=O)(=O)O)cc2c1,0,0,0,0,0,-,-,-,-,-,-,
Cc1cccc(NC(=O)c2nc[nH]c2C(=O)N[C@@H](C)C(=O)OC(C)(C)C)c1,0,0,160.3,0,0,0,0,0,0,0,-,
COc1ccc(S(=O)(=O)N2CCc3ccccc32)cc1C(=O)NC1(C)CCS(=O)(=O)C1 (stereo unspecified),165,0,158,0,0,0,0,0,0,0,-,
O=C(O)c1ccccc1SC1CC(=O)N(c2ccc3c(c2)OCO3)C1=O (stereo unspecified),0,0,151,0,0,-,-,-,-,-,0,
COc1cc(C(=O)NCc2nnc(SCC(=O)Nc3cc(C)on3)o2)cc(OC)c1OC,0,0,0,0,0,-,-,-,-,-,-,
CCN(CC)c1ccc(S(=O)(=O)N2CCOCC2)cc1NC(=O)CN1CCN(Cc2ccccc2)CC1,0,0,0,0,0,-,-,-,-,-,-,
O=C(OCC(=O)N1CCN(C(=O)c2ccco2)CC1)c1cc(-c2cccc(Br)c2)nc2ccccc12,0,0,162.2,0,0,-,-,-,-,-,0,Yeast autofl DR=0;TORC1 bypass=0

# From PubChem
